Not all results are given here.
aSyn 5UTR act: Activators via SNCA 5'UTR binding, MLPCN | alpha-synuclein 5'UTR reporter, activators screen | activity score, % (tested at 7.5 µM), hits read low | 300,000 compounds, 7.1% hits; in the data active = activity score below about -60%
Large screens that a line does not name were inactive.

Cc1cc(/C=N/n2cnnc2)c(C)n1-c1ccc(OCc2ccc(F)cc2)cc1	aSyn 5UTR act -73
Clc1ccc(-c2nc3ccccc3[nH]2)cn1	aSyn 5UTR act -63
c1cnc(SCCOc2ccc3c(c2)CCC3)nc1	aSyn 5UTR act -111
CC(C)Oc1cccc(C(=O)C2CCCN(C(=O)CCc3cnn(C)c3)C2)c1 (stereo not given)	aSyn 5UTR act -77.0
O=C(c1ccccc1)c1cnc(-c2ccccc2)s1	aSyn 5UTR act -99
Fc1ccc(NC(=S)Nc2ccc3nccnc3c2)cc1	aSyn 5UTR act -91
CCCCC(=NCCc1c(C)[nH]c2ccc(OC)cc12)C1=C(O)CC(c2ccccc2)CC1=O (stereo not given)	none
Cc1ccc2cc3cc(C(=O)N4CC(C)CC(C)C4)oc3nc2c1 (stereo not given)	aSyn 5UTR act -120.2
CCOc1ccc(/C(O)=C2/C(=O)C(=O)N(c3nc(C)c(C)s3)C2c2ccco2)cc1 (stereo not given)	aSyn 5UTR act -85
COc1ccc(C(NC(C)=O)c2cc(Cl)c3cccnc3c2O)cc1 (stereo not given)	none
N/C(=N\OC(=O)CC1CCCCC1)c1ccccn1	aSyn 5UTR act -90
O=C(Nc1ccccc1O)c1ccc(C(=O)c2ccccc2)o1	aSyn 5UTR act -96
O=C(CSc1nc2ccccc2o1)NCc1ccc2c(c1)OCO2	aSyn 5UTR act -79.1
N#Cc1ccccc1OCC(=O)Nc1ccc2c(c1)OCCCO2	aSyn 5UTR act -160
Cc1cccc(N/N=C2/COC(C)(C)CC2=O)c1	aSyn 5UTR act -101.4
CCC(=O)Oc1oc(-c2ccccc2)nc1C=Nc1ccccc1OC	aSyn 5UTR act -63
O=C(CCc1ccccc1)Nc1ccc2ccccc2n1	aSyn 5UTR act -146.0
Cc1ccc(NC(=O)/C=C/c2ccc3c(c2)OCO3)nc1	aSyn 5UTR act -109.2
O=C(N/N=C/c1cc(Br)ccc1O)c1cccc(N2CCCC2=O)c1	none
COc1ccc(NC(=O)c2sccc2C)c([N+](=O)[O-])c1	aSyn 5UTR act -184
Cn1c(=N)n(CC(=O)c2cccs2)c2ccccc21	aSyn 5UTR act -92
COC(=O)N(C)c1nc2ccccc2s1	aSyn 5UTR act -77
CC(=O)c1c(C)[nH]c(C(=O)Nc2ccc(Cl)cc2F)c1C	aSyn 5UTR act -186
CCOC(=O)c1ccc(-c2ccc3c(c2)CCC3)nc1C	aSyn 5UTR act -99.1
Cc1cc(Nc2nc3ccccc3nc2Cl)n(-c2ccccc2)n1	aSyn 5UTR act -88
COc1ccc(NC(=O)Nc2nnc(-c3ccco3)s2)cc1	aSyn 5UTR act -108
O=C(NCC1CCCO1)c1c(O)c2ccccc2[nH]c1=O (stereo not given)	aSyn 5UTR act -140
CCOC(=O)/C(C#N)=C/c1cc(C)n(-c2ccc(C)cc2)c1C	aSyn 5UTR act -130
C=COCCNC(=O)Nc1ccc(Cl)c(Cl)c1	aSyn 5UTR act -127
COC(=O)c1cnc(SCC(=O)c2ccccc2)n1C	aSyn 5UTR act -94
CNC(=O)c1[nH]nc2c1CCc1cc(OC)ccc1-2	aSyn 5UTR act -105.3
Cc1ccccc1OCc1occc1C(=O)Nc1cccc(-n2cnnn2)c1	aSyn 5UTR act -91.5
O=C(Nc1ccc(N2CCCC2)c(Cl)c1)c1ccc2c(c1)OCCO2	aSyn 5UTR act -78
Cc1ccc2nc(-c3ccc(NC(=S)NC(=O)C(C)C)cc3)sc2c1	aSyn 5UTR act -208
COc1cc(/C=N/NS(=O)(=O)c2ccc(C)cc2)ccc1OCc1cccc(C(=O)O)c1	none
C=CCNC(=O)c1ccc2c3n(nc2c1)-c1ccc(Cl)cc1CO3	aSyn 5UTR act -127
CC1=C([N+](=O)[O-])C(c2ccccc2)C2=C(N1)c1ccccc1C2=O (stereo not given)	none
CN(C)c1ccc(NC(=O)Nc2ccc3snnc3c2)cc1	aSyn 5UTR act -115
O=C(NCc1ccc(Cl)cc1)c1cnn2ccccc12	aSyn 5UTR act -142
CC(=O)N1CCN(c2ccc(NC(=O)c3ccc(C(C)(C)C)cc3)cc2)CC1	aSyn 5UTR act -96
Cc1cs/c(=N\N=C\c2cccc([N+](=O)[O-])c2)n1Cc1ccco1	aSyn 5UTR act -97
COc1cc(SC)ccc1C(=O)OCC(=O)NC1CCCC1	aSyn 5UTR act -93.7
CC(=O)Nc1ccc(OCc2nnc(-c3ccc(Cl)cc3)o2)cc1	aSyn 5UTR act -96
C[n+]1c2n(c3ccccc31)N=C(c1ccccc1)CS2	aSyn 5UTR act -68
O=C(Nc1ccccc1Cl)c1ccn[nH]1	aSyn 5UTR act -89.6
CC(/C=N/NC(=O)CSc1ccccn1)=C\c1ccc(C(C)C)cc1	aSyn 5UTR act -254
CN(Cc1nc(-c2cccs2)no1)CC(O)c1ccccc1 (stereo not given)	aSyn 5UTR act -62
O=C(COn1nnc2ccccc21)NCC1CCCCC1	aSyn 5UTR act -78
O=C(OC(c1ccccc1)c1nccc2ccccc12)c1cccc([N+](=O)[O-])c1 (stereo not given)	aSyn 5UTR act -79
CC(=O)OCc1nc2ccccc2s1	aSyn 5UTR act -136
Cc1cc(/C=N\NC(=O)c2cccs2)c(C)n1-c1ccc2ncccc2c1	aSyn 5UTR act -144.8
CS(=O)(=O)Nc1ccc(OCc2ccccc2)cc1	aSyn 5UTR act -167.9
CCC(C)c1ccc(NC(=O)c2[nH]c(C)c(C(C)=O)c2C)cc1 (stereo not given)	aSyn 5UTR act -149
Cc1cccc(CS(=O)(=O)c2ncc(Cl)c(C(=O)NCc3ccccc3)n2)c1	none
CN(C)c1ccc(N=Nc2nc3ccccc3n2C)cc1	aSyn 5UTR act -117
Cc1ccccc1-c1nc(-c2ccc(NC(=O)c3ccc4c(c3)OCO4)cc2)no1	aSyn 5UTR act -70.8
Cc1cccc(NC(=S)NC(=O)c2oc3ccccc3c2C)n1	aSyn 5UTR act -144
CCCOc1ccc(-c2nc(-c3ccc(N)cc3)cs2)cc1	aSyn 5UTR act -123
O=C(Nc1ccc(Cl)cc1)c1ccco1	aSyn 5UTR act -131
COc1ccc2cnn(-c3ccc(OC(F)(F)Cl)cc3)c(=O)c2c1OC	aSyn 5UTR act -70.4
O=c1[nH]c2ccc(NCc3ccc(OCc4ccccc4Cl)cc3)cc2[nH]1	aSyn 5UTR act -80
COC(=O)Cc1c(C)c2ccc(OCC(C)=O)c(C)c2oc1=O	aSyn 5UTR act -124
Cc1ccc(C(=O)c2cc([N+](=O)[O-])ccc2N2CCCCC2)c(C)c1	none
O=C(/C=C\c1ccccc1)Nc1ccc(NC(=O)c2ccco2)cc1	aSyn 5UTR act -67
O=C(c1ccc(-c2nc3ccccc3s2)s1)N1CCOCC1	none
CC1=CCC(/C=N\Nc2nnc3c(n2)[nH]c2ccccc23)CC1 (stereo not given)	aSyn 5UTR act -65
CCN(CC)c1ccc2cc(C(N)=O)c(=O)oc2c1	aSyn 5UTR act -98
O=C(NCCc1ccccc1)C1CCN(C(=O)Nc2ccccc2)CC1	aSyn 5UTR act -66
COc1ccc(Nc2nc(-c3ccc(OC)cc3)cs2)cc1	aSyn 5UTR act -105.9
Cc1ccc(Nc2ncnc3ccccc23)cc1	aSyn 5UTR act -114.1
CCN(CC)CCCNC(=O)c1ccc2c3n(nc2c1)-c1ccc(Cl)cc1CO3	aSyn 5UTR act -246
Cc1nn(C)cc1/C=C/C(=O)c1ccc(O)cc1	aSyn 5UTR act -229
COc1ccc(Cn2c(/C=C/c3ccccc3)nc3ccccc32)cc1	aSyn 5UTR act -202.3
COc1cccc(C(=O)NC(=O)Nc2cc(C)[nH]n2)c1	aSyn 5UTR act -140
COc1ccc2[nH]c3nc(SC(C)C)nnc3c2c1	none
O=C(Nc1nccs1)c1csc2c1CCCC2	aSyn 5UTR act -128.9

Screening data from PubChem BioAssay.
